# Screening results from PubChem.
# GALR2 ag: GALR2 receptor agonists, primary screen, cell-based; Galanin receptor type 2 (Homo sapiens), O43603; GALR2-expressing cells, agonist activation read-out; activation, % (no concentration beside the values); 0.48% of 140,000 active; AID 803, 2007; in the data active means activation above about 5%, passing the limit was not always enough;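 further: 0% = vehicle buffer wells and 100% = reference agonist at full effect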
# MRP1 act: H69AR viability gain despite doxorubicin, primary screen, MRP-1 activator project, H69AR cells, CellTiter-Glo. viability increase, % at 10 µM. 0.61% of 140,000 active. AID 799, 2007. viability rescue;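 active means viability gain under doxorubicin at or above a set limit, the compound median plus 3 SD, cut at about 4.7% in these data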;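 further: MRP-1 overexpressing cells given doxorubicin 25 µM after compound pretreatment; 18-22 h compound pretreatment then 72 h with doxorubicin before readout; 0% = doxorubicin-only wells and 100% = vehicle-treated cells without doxorubicin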
# GALR2 antag: GALR2 antagonists in receptor-expressing cells, primary screen; Galanin receptor type 2 (Homo sapiens), O43603; antagonist mode; inhibition, % at 4 µM; 0.39% of 140,000 active; AID 828, 2007; in the data active means inhibition above about 27%;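 further: cells stimulated with galanin 1-16 at roughly its EC80; 0% = agonist challenge control and 100% = basal control without agonist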
# S1P2 antag: human S1P2 receptor antagonists, primary screen, cell-based | cell-based S1P2 antagonist assay, inhibition at 5 uM | 0.21% of 97,000 active | Sphingosine 1-phosphate receptor 2 (Homo sapiens), O95136 | inhibition, % at 5 µM; in the data active means inhibition above about 45%;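 further: CRE beta-lactamase reporter cells expressing human S1P2 stimulated with S1P; 0% = agonist at EC80 alone and 100% = agonist plus reference antagonist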
# Target sequence (O95136 whole entry, looked up): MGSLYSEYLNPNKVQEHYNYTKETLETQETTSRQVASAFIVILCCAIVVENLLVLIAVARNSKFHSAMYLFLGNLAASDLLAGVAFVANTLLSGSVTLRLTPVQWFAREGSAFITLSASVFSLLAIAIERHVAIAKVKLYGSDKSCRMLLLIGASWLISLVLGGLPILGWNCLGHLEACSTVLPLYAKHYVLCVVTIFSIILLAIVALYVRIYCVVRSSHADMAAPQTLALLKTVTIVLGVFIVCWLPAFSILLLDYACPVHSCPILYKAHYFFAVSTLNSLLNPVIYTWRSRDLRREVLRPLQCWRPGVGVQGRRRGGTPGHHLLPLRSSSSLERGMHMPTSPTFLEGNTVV
# S1P2 ag: S1P2 receptor agonists, primary screen, cell-based; S1P2-expressing cell line, agonist reporter read-out; activation, % at 4.5 µM; 0.46% of 97,000 active; AID 729, 2007; in the data active means activation above about 16%;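 further: 0% = vehicle low control and 100% = maximal reference agonist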
# MRP reversal: reversal of MRP1-mediated doxorubicin resistance, primary screen, H69AR cells, doxorubicin co-treatment; H69AR cells + 2 uM doxorubicin, CellTiter-Glo, 72 h; differential viability (reversal), % at 10 µM; 0.04% of 85,000 active;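 active means viability drop by adding the cancer drug above about 55%, with treated viability meeting a 40% cutoff, limit read from the data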;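 further: viability without doxorubicin minus viability with 2 µM doxorubicin for each compound; larger differential means the compound sensitizes cells more to doxorubicin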
# GALR2 agon conf: GALR2 agonists, retest of hits, confirmation, cell-based; shares compounds with GALR2 ag; GALR2-expressing cells, agonist activation; activation, % at 5.6 µM; 10% of 460 active; AID 864, 2007; in the data active means activation above about 8.4%;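 further: 0% = buffer-only vehicle wells and 100% = full reference agonist response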
# BLA act counter: activators of NFAT-driven beta-lactamase reporter, confirmation, counter-screen for GALR2 agonist project, CHO NFAT-bla cells, FRET readout; shares compounds with GALR2 ag; 10% of 460 active; activation, % at 5.6 µM; beta-lactamase FRET activation;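 active means activation above the screen-wide mean activation plus 3 SD, cut at about 8% in these data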;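 further: 0% = DMSO with PBS wells and 100% = thapsigargin positive control wells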
# * marks the source's active call; other numbers are inactive results; / = no result given. The list is not random: actives were taken first. Their share in the collection is about 1.7%.
SMILES,GALR2 ag,MRP1 act,GALR2 antag,S1P2 antag,S1P2 ag,MRP reversal,others
CN(C)c1ccc(NC(=O)CN2C(=O)CN=C(c3ccccc3)c3cc(Cl)ccc32)cc1,0,6.8*,-17,31,-4,3,
CCCCn1c(NC(=O)c2ccco2)c(C(=O)OCC)c2nc3ccccc3nc21,0,-3,1,17,-3,9,
CCCNC(=O)c1c(N)n(CC2CCCO2)c2nc3ccccc3nc12 (stereo not drawn),8,-4,7,-14,7,-2,
O=c1[nH]c(=S)n(C2CC2)c(O)c1C=Nc1cccc(C(F)(F)F)c1,-1,2,8,/,/,/,
FC(F)(F)c1cccc(-n2nnnc2C2(N3CCOCC3)CCCCC2)c1,-1,-4,10,-13,-6,/,
Nc1c(C(=O)NCc2ccco2)c2nc3ccccc3nc2n1Cc1ccc(F)cc1,28*,-5,-18,-51,48*,-8,
O=C1NC(=O)N(c2ccccc2)C(=O)/C1=C/c1ccc(Sc2ccccc2)o1,-2,-2,-6,47*,0,/,
Nc1c(C(=O)NCc2ccco2)c2nc3ccccc3nc2n1Cc1ccccc1,5.1*,-4,7,/,/,/,
Cc1ccc(NC(=O)CN2C(=O)CN=C(c3ccccc3)c3cc(Cl)ccc32)cc1,-1,0,-7,36,-5,2,
COc1ccc(CCNC(=O)c2c(N)n(CCN3CCOCC3)c3nc4ccccc4nc23)cc1OC,4,-6,-12,1,6,-17,
COc1ccc(C(Nc2ccccc2)P(=O)(Oc2ccccc2)Oc2ccccc2)cc1 (stereo not drawn),-1,-3,6,/,/,/,
CCCCOCCCn1c(N)c(C(=O)OCCOC)c2nc3ccccc3nc21,-1,-3,6,-15,-2,26,
O=C(c1cccn2c(=O)c3cc(Br)ccc3nc12)N1CCC2(CC1)OCCO2,-1,4.8*,2,10,0,6,
CC(C)OCCCNC(=O)c1c(N)n(CC2CCCO2)c2nc3ccccc3nc12 (stereo not drawn),12*,-3,-12,-16,18*,-27,
CCOC(=O)c1c(N)n(Cc2ccco2)c2nc3ccccc3nc12,2,-5,15,-17,1,-28,
Nc1c(C(=O)NCc2ccco2)c2nc3ccccc3nc2n1CCN1CCOCC1,3,-5,-21,-30,5,-13,
Cc1ccc(N2C(=O)NC(=O)/C(=C/c3cnc(-c4ccccc4)nc3)C2=O)cc1C,-1,-1,-3,/,/,/,
Cc1cc(C)[n+](C2C3CC4CC(C3)CC2C4)o1 (stereo not drawn),-1,-2,1,/,/,/,
O=C(NCCCN1CCOCC1)C(Cl)(Cl)Cl,0,0,1,/,/,/,
CCCCCn1c(N)c(C(=O)NCc2cccs2)c2nc3ccccc3nc21,2,-6,0,-14,13,2,
CCN1/C(=C\C=C\C2=[N+](CC)c3ccccc3C2(C)C)C(C)(C)c2ccccc21,2,-5,-9,106*,-5,0,
CCCCn1c(NS(=O)(=O)c2ccc(C)cc2)c(C(=O)OCC)c2nc3ccccc3nc21,7.0*,-2,-8,/,/,/,
CCCCNC(=O)c1c(N)n(Cc2ccc3c(c2)OCO3)c2nc3ccccc3nc12,6.8*,-3,-4,-36,38*,0,
Cc1cccn2c(=O)c3c(nc12)N1CCC(Cc2ccccc2)CC1C1(C3)C(=O)N(C)C(=O)N(C)C1=O (stereo not drawn),2,1,-9,4,17*,-33,
O=C(COc1ccc(Cl)cc1)N1CCN(Cc2ccccc2)CC1,-1,6.5*,8,10,-4,6,
SMILES,GALR2 ag,MRP1 act,GALR2 antag,S1P2 antag,S1P2 ag,MRP reversal,others
CCCCn1c(N)c(C(=O)NCc2cccs2)c2nc3ccccc3nc21,36*,-5,-11,-3,18*,-12,
CCOC(=O)C1=C(NC(=S)NC(=O)c2ccccc2)c2ccccc2CC12CCCC2,-1,-3,-6,/,/,/,
CC1(C)C(=O)C=C[C@]2(C)[C@H]3CC[C@@]4(C)[C@H](c5ccoc5)OC(=O)[C@H]5O[C@]54[C@]3(C)[C@H](O)C[C@@H]12,-1,-5,-5,/,/,/,
CCN(c1ccc(C(O)(C(=O)OC)C(F)(F)F)cc1)S(=O)(=O)c1ccccc1 (stereo not drawn),16*,1,7,/,/,13,GALR2 agon conf=0;BLA act counter=-1
CCCCCCn1c(N)c(C(=O)NCCN2CCOCC2)c2nc3ccccc3nc21,20*,-8,-6,-27,29*,0,
CN1C(=O)N(C)C(=O)C2(Cc3c(nc4ccccn4c3=O)N3CCC(Cc4ccccc4)CC32)C1=O (stereo not drawn),/,/,/,/,/,-2,
CC1C(c2cccs2)=[N+]([O-])C(C)(C(=O)c2cccs2)N1O (stereo not drawn),0,-3,-6,/,/,/,
Nc1c(C(=O)NCCCc2ccccc2)c2nc3ccccc3nc2n1Cc1cccs1,32*,-3,-3,-63,84*,-3,
Cc1ccc(N2C(=O)NC(=O)/C(=C\c3ccsc3)C2=O)cc1C,0,5.5*,-2,/,/,/,
O=c1c2ccccc2nc(-c2ccc(Cl)cc2Cl)n1-c1nccs1,0,-1,1,/,/,/,
COc1ccc(Cn2c(N)c(C(=O)NCc3ccco3)c3nc4ccccc4nc32)cc1,13*,-2,-11,-9,13,-6,GALR2 agon conf=8.6*;BLA act counter=16*
COc1ccc(N2C(=O)CC(N3CCC(n4c(=O)[nH]c5ccccc54)CC3)C2=O)cc1 (stereo not drawn),-1,5.5*,-8,10,-7,-10,
CCCCCn1c(N)c(C(=O)NCCN2CCOCC2)c2nc3ccccc3nc21,6,-6,-11,-13,16*,-27,
C[N+]1(CC(COCc2ccccc2)OC(=O)Cc2ccccc2)CCOCC1 (stereo not drawn),-1,-1,-1,/,/,/,
COCCCn1c(N)c(C(=O)NCCC(C)C)c2nc3ccccc3nc21,33*,-6,-15,-31,29*,-38,
CCN(CC)S(=O)(=O)c1ccc(NN=C(C#N)C#N)cc1,-1,5.6*,6,/,/,/,
CC1(C)N=C(c2ccccc2)[C@@H]2C(c3ccc([N+](=O)[O-])cc3)N21 (stereo partly drawn),0,-2,2,/,/,/,
O=C(Nc1ccc(Cl)cc1)Nc1nccs1,0,-3,14,13,53*,-16,
